The target of one experiment is HOXA4 (Homo sapiens, UniProt Q00056 201-287). Kind of experiment: PBM; 200 nM protein, PBS. Particulars: dsDNA, one strand shown.
Sequence of HOXA4 (Homo sapiens, UniProt Q00056 201-287) (Q00056 201-287): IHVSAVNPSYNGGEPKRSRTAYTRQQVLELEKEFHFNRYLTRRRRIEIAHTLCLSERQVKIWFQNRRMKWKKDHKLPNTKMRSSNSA
With CATGATTA, the binding signal is 12.6 upbm affinity estimate (log intensity, higher = more binding, comparable within an allelic series).

For the sequence AGTCCCCG, the binding signal was 9.89 upbm affinity estimate (log intensity, higher = more binding, comparable within an allelic series).

In the case of TAAAATTA, the binding signal is 12.2 upbm affinity estimate (log intensity, higher = more binding, comparable within an allelic series).

For the sequence CTCCCACC, the binding signal is 9.74 upbm affinity estimate (log intensity, higher = more binding, comparable within an allelic series).

As to CCACGCCC, the binding signal was 9.64 upbm affinity estimate (log intensity, higher = more binding, comparable within an allelic series).

As to CAGACCTC, the binding signal is 9.81 upbm affinity estimate (log intensity, higher = more binding, comparable within an allelic series).

On to AACATTAG, for which the binding signal is 12.4 upbm affinity estimate (log intensity, higher = more binding, comparable within an allelic series).

In the case of CCAGCGGG, the binding signal is 9.72 upbm affinity estimate (log intensity, higher = more binding, comparable within an allelic series).

In the case of AATCCCCC, the binding signal was 9.87 upbm affinity estimate (log intensity, higher = more binding, comparable within an allelic series).

Take CACGGTGC: the binding signal is 9.75 upbm affinity estimate (log intensity, higher = more binding, comparable within an allelic series).

In the case of CCTGCTCC, the binding signal is 9.83 upbm affinity estimate (log intensity, higher = more binding, comparable within an allelic series).

On to CCAGCCGG, for which the binding signal is 9.56 upbm affinity estimate (log intensity, higher = more binding, comparable within an allelic series).

For the sequence AATTGTTC, the binding signal is 11.9 upbm affinity estimate (log intensity, higher = more binding, comparable within an allelic series).

For CAATTTAG, the binding signal is 12.1 upbm affinity estimate (log intensity, higher = more binding, comparable within an allelic series).

Turning to AGGGGGCA, the binding signal was 9.88 upbm affinity estimate (log intensity, higher = more binding, comparable within an allelic series).

On to AAGCTAAT, for which the binding signal is 12.3 upbm affinity estimate (log intensity, higher = more binding, comparable within an allelic series).

Consider CAATCACG, for which the binding signal is 11.2 upbm affinity estimate (log intensity, higher = more binding, comparable within an allelic series).

GGCGAGCC: the binding signal is 9.66 upbm affinity estimate (log intensity, higher = more binding, comparable within an allelic series).

As to ACCCTAGG, the binding signal was 9.97 upbm affinity estimate (log intensity, higher = more binding, comparable within an allelic series).

As for TGATGACA, the binding signal is 11.8 upbm affinity estimate (log intensity, higher = more binding, comparable within an allelic series).

As for AGCTCCCC, the binding signal was 9.78 upbm affinity estimate (log intensity, higher = more binding, comparable within an allelic series).

Take CCTCCGTC: the binding signal was 9.63 upbm affinity estimate (log intensity, higher = more binding, comparable within an allelic series).

As to CCTGGGCG, the binding signal was 9.75 upbm affinity estimate (log intensity, higher = more binding, comparable within an allelic series).

For GGACTCCC, the binding signal was 9.84 upbm affinity estimate (log intensity, higher = more binding, comparable within an allelic series).

As to GAGTAATA, the binding signal was 11.7 upbm affinity estimate (log intensity, higher = more binding, comparable within an allelic series).

Consider ACGTTAAT, for which the binding signal is 12.9 upbm affinity estimate (log intensity, higher = more binding, comparable within an allelic series).

On to CCTCGTCC, for which the binding signal is 9.86 upbm affinity estimate (log intensity, higher = more binding, comparable within an allelic series).

In the case of ACCTGCCG, the binding signal is 9.98 upbm affinity estimate (log intensity, higher = more binding, comparable within an allelic series).

As for CCGGCACG, the binding signal was 9.85 upbm affinity estimate (log intensity, higher = more binding, comparable within an allelic series).

On to AGTAATTC, for which the binding signal is 11.6 upbm affinity estimate (log intensity, higher = more binding, comparable within an allelic series).

With GATTTATA, the binding signal was 11.4 upbm affinity estimate (log intensity, higher = more binding, comparable within an allelic series).

Consider ATAAATCG, for which the binding signal was 11.5 upbm affinity estimate (log intensity, higher = more binding, comparable within an allelic series).

On to CCTCCAGC, for which the binding signal was 9.83 upbm affinity estimate (log intensity, higher = more binding, comparable within an allelic series).

Turning to CAGGGGGA, the binding signal is 9.87 upbm affinity estimate (log intensity, higher = more binding, comparable within an allelic series).

With CCCCGACC, the binding signal is 9.87 upbm affinity estimate (log intensity, higher = more binding, comparable within an allelic series).

As for ACGTTTAG, the binding signal was 11 upbm affinity estimate (log intensity, higher = more binding, comparable within an allelic series).

On to AGGGCGAG, for which the binding signal is 9.74 upbm affinity estimate (log intensity, higher = more binding, comparable within an allelic series).

As for AGTCCTTC, the binding signal was 9.61 upbm affinity estimate (log intensity, higher = more binding, comparable within an allelic series).

Take CTCATCTA: the binding signal is 11.5 upbm affinity estimate (log intensity, higher = more binding, comparable within an allelic series).

Turning to CGTCAATA, the binding signal is 10.9 upbm affinity estimate (log intensity, higher = more binding, comparable within an allelic series).

For a further experiment, the target named is HOXA4 (Homo sapiens, UniProt Q00056 201-287, W262F). Description: PBM; 200 nM protein, PBS. Particulars: dsDNA, one strand shown.
Sequence of HOXA4 (Homo sapiens, UniProt Q00056 201-287, W262F) (Q00056 201-287 W262F): as the sequence (Q00056 201-287) above, with W62F counted along it
On to CATGATTA, for which the binding signal is 10.8 upbm affinity estimate (log intensity, higher = more binding, comparable within an allelic series).

For AGTCCCCG, the binding signal was 9.99 upbm affinity estimate (log intensity, higher = more binding, comparable within an allelic series).

On to CTCCCACC, for which the binding signal is 9.88 upbm affinity estimate (log intensity, higher = more binding, comparable within an allelic series).

With CCACGCCC, the binding signal was 9.99 upbm affinity estimate (log intensity, higher = more binding, comparable within an allelic series).

Turning to CAGACCTC, the binding signal is 9.9 upbm affinity estimate (log intensity, higher = more binding, comparable within an allelic series).

Turning to AACATTAG, the binding signal was 10.7 upbm affinity estimate (log intensity, higher = more binding, comparable within an allelic series).

With CCAGCGGG, the binding signal was 9.76 upbm affinity estimate (log intensity, higher = more binding, comparable within an allelic series).

For AATCCCCC, the binding signal was 9.73 upbm affinity estimate (log intensity, higher = more binding, comparable within an allelic series).

Take CACGGTGC: the binding signal was 9.86 upbm affinity estimate (log intensity, higher = more binding, comparable within an allelic series).

With CCTGCTCC, the binding signal was 9.97 upbm affinity estimate (log intensity, higher = more binding, comparable within an allelic series).

As for CCAGCCGG, the binding signal was 9.77 upbm affinity estimate (log intensity, higher = more binding, comparable within an allelic series).

With AGGGGGCA, the binding signal was 9.82 upbm affinity estimate (log intensity, higher = more binding, comparable within an allelic series).

Regarding CAATCACG, the binding signal was 10.5 upbm affinity estimate (log intensity, higher = more binding, comparable within an allelic series).

Regarding GGCGAGCC, the binding signal was 9.76 upbm affinity estimate (log intensity, higher = more binding, comparable within an allelic series).

For the sequence ACCCTAGG, the binding signal is 9.92 upbm affinity estimate (log intensity, higher = more binding, comparable within an allelic series).

AGCTCCCC: the binding signal is 9.81 upbm affinity estimate (log intensity, higher = more binding, comparable within an allelic series).

CCTCCGTC: the binding signal is 9.84 upbm affinity estimate (log intensity, higher = more binding, comparable within an allelic series).

Turning to CCTGGGCG, the binding signal is 9.8 upbm affinity estimate (log intensity, higher = more binding, comparable within an allelic series).

As to GGACTCCC, the binding signal was 9.79 upbm affinity estimate (log intensity, higher = more binding, comparable within an allelic series).

As to ACGTTAAT, the binding signal is 11 upbm affinity estimate (log intensity, higher = more binding, comparable within an allelic series).

CCTCGTCC: the binding signal is 9.98 upbm affinity estimate (log intensity, higher = more binding, comparable within an allelic series).

Regarding ACCTGCCG, the binding signal was 9.88 upbm affinity estimate (log intensity, higher = more binding, comparable within an allelic series).

As to CCGGCACG, the binding signal was 9.93 upbm affinity estimate (log intensity, higher = more binding, comparable within an allelic series).

Consider CCTCCAGC, for which the binding signal is 9.76 upbm affinity estimate (log intensity, higher = more binding, comparable within an allelic series).

On to CAGGGGGA, for which the binding signal was 9.7 upbm affinity estimate (log intensity, higher = more binding, comparable within an allelic series).

CCCCGACC: the binding signal was 9.99 upbm affinity estimate (log intensity, higher = more binding, comparable within an allelic series).

For the sequence AGGGCGAG, the binding signal is 9.91 upbm affinity estimate (log intensity, higher = more binding, comparable within an allelic series).

As for AGTCCTTC, the binding signal was 9.89 upbm affinity estimate (log intensity, higher = more binding, comparable within an allelic series).

These data come from publication PMC11006913.
